GLP1R ag: agonists of human GLP-1 receptor | HEK293 GLP-1R CRE-luciferase, luminescence, 4-6 h; cells express a hypersensitive GLP-1R form | Potency, µM (top dose mostly 45.6 µM), without a hit: at the highest dose activation, usual class: activators | hit rate 0.007% among 380,000; note: potency is the fitted concentration of half-maximal effect; % of control where 0% means no effect
GLP-1R inv ag: inverse agonists of human GLP-1 receptor | P43220 | HEK293 GLP-1R CRE-luciferase, luminescence, 24 h; GLP-1R form is constitutively active | Potency, µM (doses to about 38.3 µM), inactives show at the highest dose activity change, negative = inhibition, actives largely listed as inhibitors | hit rate 1.6% among 410,000; note: potency is the fitted concentration of half-maximal effect; % is set by controls: 0 for no effect and ±100 for the full control effect; nearly all actives have a fitted effect of over 55% in size
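Constitutively active GLP-1R drives a cAMP-responsive luciferase in stably transfected HEK293 cells; test compounds are added after overnight (12 h) attachment and left 24 hr, and signal loss in luminescence marks inhibition.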
KCNH2 WT inh: KCNH2 (human, wildtype) channel inhibition; Q12809; hit rate 0.37% among 340,000; U2OS, BacMam KCNH2, thallium flux FluxOr; stronger effect = lower value; activity change, % at 1.84 µM;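 active = maximum activity change below -70%; inconclusive = maximum activity change between -70% and -50%; inactive = maximum activity change above -50%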; note: % is set by controls: 0 for no effect and ±100 for the full control effect
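U2OS cells transduced with wild-type KCNH2 virus are loaded with FluxOr dye for 45 min, and thallium flux is measured in kinetic reads before and after stimulation buffer. Rate constants are normalized to DMSO controls.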
HEK293 tox: cytotoxic in the GLP-1 receptor inverse agonist counter-screen; HEK293 cAMP-luciferase reporter cells, luminescence, 24 h; AID 624418; Potency, µM (doses to about 38.3 µM), for inactives: at the highest dose activity change, negative = inhibition, hits mostly inhibitors; hit rate 0.13% among 410,000;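 note: loss of luciferase light is scored as toxicity; potency is the fitted concentration of half-maximal effect; % is set by controls: 0 for no effect and ±100 for the full control effect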
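To flag toxic compounds, the library was rerun on cells for 24 hr at 37 deg C and 5% CO2. Viability-linked luminescence was captured 12 min after adding luciferase detection reagent.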
GLS inh: glutaminase GLS (human) inhibition. O94925. GLS enzymatic activity, qHTS titration. Potency, µM (titrated, usually from 45.5 µM), for the others: at the top dose activity change, negative = inhibition, actives largely listed as inhibitors. hit rate 0.21% among 410,000. AID 624170; note: potency is the fitted concentration of half-maximal effect; % is set by controls: 0 for no effect and ±100 for the full control effect
Target sequence (O94925 whole entry, looked up): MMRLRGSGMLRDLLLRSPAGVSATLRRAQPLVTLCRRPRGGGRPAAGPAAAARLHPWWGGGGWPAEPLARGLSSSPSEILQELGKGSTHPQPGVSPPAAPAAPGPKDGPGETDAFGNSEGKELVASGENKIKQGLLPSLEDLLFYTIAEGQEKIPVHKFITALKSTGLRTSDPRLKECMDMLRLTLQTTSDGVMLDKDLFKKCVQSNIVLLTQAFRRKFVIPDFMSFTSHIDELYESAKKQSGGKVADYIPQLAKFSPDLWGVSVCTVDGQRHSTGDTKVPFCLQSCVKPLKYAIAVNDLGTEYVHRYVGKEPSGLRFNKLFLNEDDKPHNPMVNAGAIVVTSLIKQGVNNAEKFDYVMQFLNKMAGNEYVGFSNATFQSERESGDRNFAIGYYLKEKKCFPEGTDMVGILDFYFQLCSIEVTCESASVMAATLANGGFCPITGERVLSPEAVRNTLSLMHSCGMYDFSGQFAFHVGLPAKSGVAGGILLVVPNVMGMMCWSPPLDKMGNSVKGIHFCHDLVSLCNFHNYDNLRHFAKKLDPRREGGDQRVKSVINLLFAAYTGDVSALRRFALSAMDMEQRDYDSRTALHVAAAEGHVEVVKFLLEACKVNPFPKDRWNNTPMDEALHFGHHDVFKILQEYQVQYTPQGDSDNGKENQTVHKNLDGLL
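Assay buffer: 45 mM KH2PO4 pH 8.2, 0.02% Tween-20. hKGA acts on L-glutamine (1 mM solution added); product glutamate is reported by an oxidase/peroxidase Amplex Red coupling, with fluorescence taken at baseline and 30 min.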
KCNH2 3.1 inh: blocks the human KCNH2 3.1 channel isoform | activity change, % (tested at about 1.8 µM) | hit rate 0.95% among 340,000 | U2OS KCNH2 3.1, thallium flux FluxOr; stronger effect = lower value;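 active = maximum activity change below -70%; inconclusive = maximum activity change from -70% to -50%; inactive = maximum activity change above -50%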;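 note: thallium influx rate constant from kinetic fluorescence after stimulation buffer; % is set by controls: 0 for no effect and ±100 for the full control effect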
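We transduce U2OS cells with the mutant 3.1 virus, culture them overnight, load FluxOr with Red40 quencher for 45 min, then add stimulation buffer and read kinetically for 2 min to derive a normalized rate constant.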
The depositor's hits bear a star; i = inactive; ? = inconclusive; · = no result shown; [ ] = another dose, or the depositor's remark. In the library only some 2.8% were active in any assay of this set; here they are far more common. Unless noted, calls come from the whole dose curve; as a rule, active = well fitted curve in the direction sought with a large enough effect; inconclusive = small, poorly fitted or top-dose-only effect, or another doubt; inactive = no such curve, though single readings can be large; an effect the other way counts as inactive or inconclusive.

SMILES | GLP1R ag | GLP-1R inv ag | KCNH2 WT inh | HEK293 tox | GLS inh | KCNH2 3.1 inh
COc1cc(C(=O)NC(=S)Nc2ccc(NC(=O)c3ccco3)cc2)cc(OC)c1OC | 0.8% | 4.2% | 1.4 | -4.8% | 9.8% | -82.9*
CCOC(=O)c1cnc(-n2nc(C)cc2C)nc1Nc1ccc(C)cc1 | 0.1% | ? | 5.2 | ? | 0.1% | 0.7
COC(=O)c1ccc(NC(=S)NC2CCCCC2)cc1 | -5.8% | ? | -15.5 | -29.1% | -3.5% | 0.0
S=C1SCN(Cc2ccco2)CN1Cc1ccco1 | 0.4% | 5.62µM* | 1.9 | ? | -4.4% | 2.7
Cc1ccc(S(=O)(=O)N(C)c2ccc(C(=O)NCC(c3ccco3)N(C)C)cc2)cc1 (configuration not stated) | -2.9% | 7.08µM* | 11.0 | -16.1% | -0.2% | 4.3
CC(C)(CO)C(O)C(=O)NCCCC(=O)O (configuration not stated) | -0.4% | · | · | · | 10.4% | ·
CCc1cc(-c2n[nH]c(C)c2-c2ccccc2Cl)c(O)cc1OC | -2.8% | ? | · | ? | 4.3% | -8.6
OCC1(Cc2ccc(Cl)cc2)CCN(Cc2ccc3nsnc3c2)CC1 | 14.6% | ? | -1.9 | 27.0% | 5.2% | 18.1
S=C1NC2=C(CCC/C2=C\c2ccccc2)C(c2ccccc2)N1 (configuration not stated) | 1.8% | 3.2% | -0.5 | -22.6% | -15.2% | -0.6
CC(C)=CCOc1ccc([C@@H]2COc3c(ccc4c3C=CC(C)(C)O4)C2)c(O)c1 | -2.6% | 10µM* | 4.7 | ? | 3.6% | 15.0
O=S(=O)(c1ccc(Cl)cc1)N1CCC(O)(CN2CCN(Cc3ccccc3)CC2)CC1 | 5.5% | -35.0%[7.66 µM] | -19.2 | -3.6%[7.66 µM] | 0.7% | -73.1*
CC(=O)c1cccc(N(C(=O)c2ccco2)C(C(=O)NC2CCCC2)c2ccc(N3CCOCC3)cc2)c1 (configuration not stated) | 13.2% | 1.2% | i | -2.0% | 2.2% | 18.9
Cc1cccc2nc(-c3cccnc3)c(Nc3ccc(C(C)C)cc3)n12 | · | 10µM* | · | -13.7% | -8.4% | ·
CCOc1ccc(NC(=O)c2c(NC(=O)c3ccccc3F)sc3c2CCC3)cc1 | · | -3.3% | · | 7.3% | 0.4% | ·
CCN(CC1CCCN(CCc2cccc(F)c2)C1)C(=O)c1cc2ccccc2o1 (configuration not stated) | 2.6% | ? | -24.2 | -13.0% | 0.5% | -75.4*
O=c1c2ccccc2sn1-c1cccc(Cl)c1 | -2.9% | ? | 1.6 | ? | 7.94µM* | -7.4
CC1(CC(=O)N/N=C/c2cc(Br)c(O)cc2O)OCCO1 | -10.8% | 38.5% | 14.7 | 4.8% | 10µM* | -7.1
COc1ccc(C(=O)c2sc(NC(C)C)nc2N)cc1OC | -39.5% | 0.5% | -0.6 | -26.1% | 22.6% | 1.2
Cc1ccc(S(=O)(=O)c2ccc([N+](=O)[O-])o2)cc1 | -20.7% | ? | -22.4 | 5.62µM* | 4.0% | 28.3
O=C(OCc1cccc(Cl)c1)c1cc([N+](=O)[O-])ccc1N1CCOCC1 | ? | ? | 5.4 | -29.0% | 3.3% | -17.5
COc1cc(-c2nc3n(n2)C(c2ccc(F)cc2)C(C(N)=O)=C(C)N3)cc(OC)c1OC (configuration not stated) | · | 14.6% | · | 2.3% | 5.6% | ·
COc1ccc(OCc2nc(C#N)c(NCc3ccccc3Cl)o2)cc1 | 2.3% | ? | · | 1.9% | 11.5% | ·
CCN1CCN(c2oc(COc3ccc(Cl)cc3)nc2C#N)CC1 | 16.2% | ? | 22.5 | -0.5% | -0.1% | -83.2*
COc1cccc(NC(=O)CSc2nc(C)c(Cc3ccccc3)c(=O)[nH]2)c1 | · | -12.8% | · | 0.3% | -3.5% | ·
CC(C)C(=O)Nc1nnc(SCc2cc(=O)n3ccccc3n2)s1 | · | 5.4% | · | -0.4% | 2.6% | ·
SMILES | GLP1R ag | GLP-1R inv ag | KCNH2 WT inh | HEK293 tox | GLS inh | KCNH2 3.1 inh
Cc1ccc(C)c(-n2nnc(-c3nc(-c4ccc(Cl)cc4)no3)c2N)c1 | · | 1.9% | · | 4.6% | -5.2% | ·
O=C(c1cc([N+](=O)[O-])ccc1N1CCOCC1)N1CCCCC1 | -0.7% | 0.4% | -7.3 | -16.5% | 2.0% | 5.6
Cc1ccccc1C(=O)N(Cc1nc2ccccc2c(=O)[nH]1)C1CCCC1 | 8.4% | 12.6µM* | 6.6 | -7.5% | -13.8% | 8.8
Fc1cc(F)cc(Nc2nc(Cl)nc(NC3CCCC3)n2)c1 | -9.6% | · | · | · | 2.2% | ·
CCOC(=O)C1(CCOc2ccccc2)CCN(C(=O)c2ccc(-n3cccn3)cc2)CC1 | 12.2% | ? | ? | -1.5% | 3.8% | -86.8*
CCCSc1ncnc2c1c(-c1ccccc1)cn2-c1ccccc1OC | · | 4.1% | · | 3.5% | 9.5% | ·
COC(=O)c1ccc(CSc2nnc(-c3ccncc3)n2Cc2ccccc2)o1 | 15.7% | 36.8% | -199.0* | -3.3% | -15.9% | -172.8*
Cc1ccccc1NC1=CC(=O)CC(C)(C)C1 | 21.1% | -8.7% | -7.7 | 1.2% | -3.2% | -5.5
CCOc1ccc(Sc2cc(C(=O)NCCc3ccc(OC)c(OC)c3)c3ccccc3n2)cc1 | · | 10.2% | · | 4.0% | 0.9% | ·
CCOC(=O)C1=C(C)N=c2s/c(=C/c3ccco3)c(=O)n2C1c1cccc(OC)c1 (configuration not stated) | -10.8% | 11.2µM* | -11.6 | 0.8% | -7.5% | 14.3
COc1ccc(-c2oc3c(OC)c(OC)c(OC)c(O)c3c(=O)c2OC)cc1OC | 8.1% | 2.82µM* | 1.8 | -15.4% | 11.4% | 2.8
Cc1ccc(-c2cc(N)n(Cc3ccc(Cl)cc3)n2)cc1 | 0.2% | 11.2µM* | 7.6 | -16.5% | 4.8% | 2.8
O=C(COc1cccc(NC(=O)c2cccc([N+](=O)[O-])c2)c1)c1ccc(Br)cc1 | -16.0% | 3.16µM* | -10.6 | -19.4% | 7.2% | -22.6
NC(CO)(CO)CO | -1.7% | · | · | · | -11.9% | ·

Source: PubChem (National Center for Advancing Translational Sciences (NCATS))
